Compound activity as filed in PubChem BioAssay.
Only some compounds are listed: those with a hit (about 4.6% of all), similar ones and a draw of the others.
TRHR PAM – allosteric enhancers of human TRH receptor; P34981; TRHR cells, fluo-8 calcium fluorescence, EC20 TRH enhancement; enhancement, % at 2 µM; 360,000 tested, 0.66% active; in the data active means enhancement above about 30%; further: 0% is about no effect
Target sequence (P34981 whole entry, looked up): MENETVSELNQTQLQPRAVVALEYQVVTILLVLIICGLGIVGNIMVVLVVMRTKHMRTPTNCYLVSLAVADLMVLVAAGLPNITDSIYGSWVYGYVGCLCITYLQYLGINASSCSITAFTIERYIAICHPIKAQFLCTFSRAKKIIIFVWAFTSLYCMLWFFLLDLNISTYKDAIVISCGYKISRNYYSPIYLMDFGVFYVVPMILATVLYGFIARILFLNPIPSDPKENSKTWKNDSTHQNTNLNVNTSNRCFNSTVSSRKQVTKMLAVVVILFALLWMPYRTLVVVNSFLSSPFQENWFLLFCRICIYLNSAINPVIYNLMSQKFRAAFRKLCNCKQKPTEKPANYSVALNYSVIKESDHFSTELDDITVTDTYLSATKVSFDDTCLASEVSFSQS
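Enhancer read-out: after compound pinning and an initial kinetic agonist-mode read, an EC20 of TRH (10 nM final) was injected and fluo-8 calcium signal (Ex 480/Em 530) followed at 1 s/cycle for 100 cycles in TRHR-expressing cells.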
D1 ag – human D1 receptor agonism | P21728 | HEK293 T-REx D1 cells, calcium flux, agonist mode | activation, % at 2 µM | 360,000 tested, 1% active | AID 504660; further: 0% is about no effect
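Agonism was scored from calcium flux recorded over 180 s (1 read/s) after pintool compound addition, following a 10-cycle baseline. Cells were inducible force-coupled HEK293 TREx D1, plated overnight at 30 C and loaded with no-wash calcium dye.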
D1 antagonist – blocks dopamine activation of the human D1 receptor. P21728. HEK293 TREx D1 cells, calcium flux, dopamine EC80; active compounds read low. activity change, negative = inhibition, % at 10 µM. 360,000 tested, 3.2% active; in the data active means activity change below about -30%; further: on the % scale 0 is the no-effect control and ±100 the full control effect
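Tetracycline-induced HEK293 T-REx cells with force-coupled D1 receptor were loaded with a no-wash calcium dye. Compound was added after a 10 s baseline and read kinetically for 180 s; EC80 dopamine was then added and calcium flux followed another 180 s.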
D1 PAM – human D1 dopamine receptor positive modulation. P21728. HEK293 TREx D1 cells, calcium flux, dopamine EC20 potentiation. potentiation, % at 10 µM. 360,000 tested, 0.036% active. AID 504651; in the data active means potentiation above about 30%; further: 0% is about no effect
TRHR agonist – agonists of human TRH receptor | P34981 | TRHR cells, calcium flux fluo-8, FDSS agonist mode | activation, % at 2 µM | 360,000 tested, 0.18% active | AID 493084; further: 0% is about no effect
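In this calcium-flux screen, cells bearing human TRHR are dye-loaded with fluo-8, baselined for 10 cycles, then exposed to library compounds; positive kinetic calcium responses during the agonist phase mark hits, with TRH as control.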
The depositor's hits bear a star; . = not tested or not shown; ! = a repeat was not active. Unless noted, no stated cut-off is given here; in the data, active means activation above about 30%; inactive means the rest.

SMILES | TRHR PAM | D1 ag | D1 antagonist | D1 PAM | TRHR agonist
Cc1ccc(C)n1CCN1CCN(CC(=O)Nc2cc(C(F)(F)F)ccc2Cl)CC1 | 55* | 0 | 0 | -4 | 0
O=C(c1cc(Br)ccc1Cl)N1CCN(c2ccc(N3CCOCC3)nn2)CC1 | 0 | 0 | -9 | -2 | 0
Cc1ccccc1Cn1c(CN2CCC(C(=O)NCCN(C)C)CC2)cc2ccccc21 | 3 | 45* | -8 | -3 | 4
Cc1nc2ccccc2cc1OCc1ccccc1 | 1 | 17 | -59* | -7 | 1
O=C(COc1ccc2c3c(c(=O)oc2c1)CCC3)Nc1ccc(CN2CCOCC2)cc1 | 33* | 2 | -2 | -3 | 0
C=CCc1ccccc1OCC(O)CN1CCN(c2ccccc2OC)CC1 (stereo not given) | 5 | 16 | -43* | -8 | 1
CC(C)(C)S(=O)(=O)Cc1nc(-c2ccc(Cl)c(Cl)c2)cs1 | -3 | 9 | -13 | -4 | 1
COc1ccc(C2(CNC(=O)Cc3ccccc3)CCCC2)cc1OC | 1 | 2 | 25 | 0 | -2
Oc1ccc(NCc2ccccc2OCc2ccc(Cl)cc2)cc1 | 47* | 0 | -3 | -3 | 0
Cc1cc(F)c(F)c(C(=O)N2CCCCC2C)c1Cl (stereo not given) | -4 | 2 | -31* | 1 | 0
Cc1nc2nc(NCc3ccccc3Cl)[nH]n2c(=O)c1Cc1ccccc1 | -6 | 1 | 7 | 0 | 0
CC(C)NC(=O)C1CCCN(S(=O)(=O)c2cccs2)C1 (stereo not given) | 5 | 3 | -5 | -2 | 0
CCOC(=O)C(Cc1cc(C(C)=O)ccc1OCC)C(=O)OCC | -4 | 0 | 3 | -7 | 0
Cc1ccc(Nc2ccc(NCc3ccccc3)nn2)cc1C | 10 | 7 | -44* | -9 | 0
COc1cc(/C=C/c2cc[n+](C)cc2)ccc1OCC(=O)Nc1ccccc1 | -2 | 2 | -9 | -7 | 1
O=C(N/N=C/C=C\c1ccc([N+](=O)[O-])cc1)c1cccnc1 | -7 | 3 | -13 | -4 | 0
CC(=O)c1cc(-c2ccccc2)n(CCC(=O)Nc2ccc(C(C)C)cc2)c1C | -2 | 63* | -20 | -8 | 5
O=C(Nc1nnc2n1CCS2)c1ccco1 | -1 | 0 | 0 | -1 | 0
CC(C)(C)NC(=O)C(c1ccc(F)cc1)N(Cc1cccs1)C(=O)c1ccc(CN2CCOCC2)o1 (stereo not given) | -2 | 0 | -8 | 0 | 3
Cc1ccc(OCC(=O)NCCNC(=O)c2cnccn2)cc1C | 2 | 39* | -7 | -3 | -1
Cn1cc([N+](=O)[O-])c(C(=O)Nc2ccn(C34CC5CC(CC(C5)C3)C4)n2)n1 | 11 | 4 | 13 | 7 | 0
O=C(Nc1ccc(C(F)(F)F)cc1)C1CCN(c2cnccn2)CC1 | -3 | 5 | -56*! | -4 | 0
COc1ccc2[nH]cc(CCNC(=O)Cc3ccc(Br)cc3)c2c1 | 3 | 6 | 7 | 3 | -1
CCN(CC)c1ccc2cc(-c3nc(-c4ccc(OC)cc4)cs3)c(=O)oc2c1 | -24 | 419* | -58* | -1 | 174*
CCOC(=O)Cn1c(=O)c(-c2ccccc2NC)nc2ccccc21 | 3 | 2 | -13 | 5 | -1
SMILES | TRHR PAM | D1 ag | D1 antagonist | D1 PAM | TRHR agonist
NC(=O)C1CCN(CC(=O)Nc2ccccc2Sc2ccccc2)CC1 | -3 | 3 | 3 | 4 | 0
COc1ccc(COCC(O)CN2CCC(C(N)=O)CC2)cc1OC (stereo not given) | 12 | 6 | 1 | 9 | 0
Cc1ccc2nc(-c3ccc(N4CCOCC4)cc3)c(Nc3ccccc3C)n2c1 | 4 | 0 | 20 | -1 | 0
Cc1cc(OCC(=O)N[C@@H](CSCc2ccccc2)C(=O)O)c2c(C)c(C)c(=O)oc2c1 | 41* | -1 | 1 | 6 | 0
COc1ccc(OC)c(-c2cc(C(=O)Nc3ccc(C)c(C)c3)no2)c1 | -8 | 5 | -8 | -2 | 1
O=C(CCn1c(=O)c2cccn2c2cccnc21)NCc1ccccc1Cl | 5 | -1 | 11 | 0 | 0
CCC(=O)c1ccc(N2CCCCC2)c(F)c1 | -1 | -1 | -55* | -4 | 0
O=C(C1=C[C@@H](c2ccc(Br)cc2)C[C@@H](OCCCCO)O1)N1CCOCC1 | 3 | -5 | -70* | -6 | 0
O=S(=O)(/N=C(/Nc1ccccc1F)c1ccccc1)c1ccccc1 | -4 | 2 | 0 | -4 | 0
CC(C)N1CC2=C(OC(N)=C(C#N)C2c2cccnc2)/C(=C/c2cccnc2)C1 (stereo not given) | 34* | 4 | -6 | -5 | 0
N#CC1=C(N)OC2=C(CC/C2=C\c2ccc(F)cc2)C1c1ccc(F)cc1 (stereo not given) | 2 | 235* | -58* | 7 | 42*
Cn1c(=O)c2c(nc(NCCO)n2CCc2ccccc2)n(C)c1=O | -2 | 2 | -79* | -6 | 0
O=C(NCc1ccc(Cl)cc1)c1ccc(OCC2CCCO2)cc1 (stereo not given) | -5 | 4 | -14 | -5 | 0
COC(=O)c1sccc1NC(=O)Nc1ccc(C(C)=O)cc1 | -2 | -1 | -33* | 0 | 0
O=C(C1=C[C@H](c2ccc(Br)cc2)C[C@H](OCc2ccc(CO)cc2)O1)N1CCOCC1 | 4 | 2 | -33* | -2 | 0
Cc1nnc(NC(=O)CCSCCC(=O)Nc2nnc(C)s2)s1 | 1 | 1 | 8 | 5 | 0
Nc1c(C(=O)C2CC2)sc2nc(-c3cccs3)cc(C(F)(F)F)c12 | 10 | 173* | -6 | 0 | 53*
Cc1[nH][nH]c(=O)c1C(c1c(C)[nH][nH]c1=O)c1cn(Cc2ccc(F)cc2)c2ccccc12 | 3 | -1 | -32* | -1 | 1
CC(=O)c1ccc(OCCCC(=O)N2CCN(S(=O)(=O)c3cc(C)ccc3C)CC2)cc1 | -3 | 3 | -23 | -6 | 0
Cc1cc(C(=O)NCCc2ccccc2)ccc1[N+](=O)[O-] | 9 | 2 | -17 | -6 | -1
Cc1ccc(C)c(N2CCN(S(=O)(=O)c3ccc4[nH]c(=O)ccc4c3)CC2)c1 | -3 | 4 | -11 | -4 | -1
O=C(Nc1ncc(S(=O)(=O)c2ccc([N+](=O)[O-])cc2)s1)c1ccccc1F | 4 | 38* | -12 | 8 | 8
O=C(Cn1c(=O)oc2ccccc21)Nc1ccc2c(c1)OCCO2 | 11 | 3 | -7 | -2 | 0
C=Cc1ncc(OC)c2c1[nH]c1ccccc12 | 4 | 4 | -55* | -6 | 1
CC1(C)CC(=O)C=C(C(=O)NC2CCCc3c2cnn3-c2cc(F)cc(F)c2)O1 (stereo not given) | 1 | 3 | -9 | 2 | -1
